# The supplement of paper PMC8975748
# Counter-ions that a name gives are not always drawn.
# System: Saccharomyces cerevisiae BY4741 SeMeCo community
# Assay: z-score of subpopulation abundance vs DMSO median, subpopulation auxotrophic for LM; higher = larger share of this subpopulation than in DMSO controls
# Settings: 10 µM; 24 h; SM minimal medium; subpopulation (auxotrophy): LM
# Method in brief: (§1)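 Scoring was based on each subpopulation's abundance, expressed as a z-score against the vehicle-well median. A Saccharomyces cerevisiae BY4741 community with four plasmids, each restoring one auxotrophy and encoding a distinct fluorescent protein, was pre-grown overnight to OD600 1.0, diluted to 0.3, and added at 70 µl to 384-well plates acoustically predosed with library drugs (10 µM final). It then grew 24 h in minimal SM medium before paraformaldehyde fixation and automated confocal microscopy, with single-auxotroph fluorescent strains setting thresholds and autofluorescence correction.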
row,Structure (SMILES),z-score of subpopulation abundance
1,O=C(Cn1cnnn1)N[C@@H]1C(=O)N2C(C(=O)O)=C(CSc3nncs3)CS[C@H]12 [Ceftezole],-0.52
2,O=C(NCCN1CCOCC1)c1ccc(Cl)cc1,1.06
3,C=C[C@]1(C)C[C@@H](OC(=O)CSC(C)(C)CNC(=O)[C@H](N)C(C)C)[C@]2(C)[C@H](C)CC[C@]3(CCC(=O)[C@H]32)[C@@H](C)[C@@H]1O [Valnemulin HCl],0.54
4,CN1CCN(CCCN2c3ccccc3Sc3ccc(C(F)(F)F)cc32)CC1 [Trifluoperazine 2HCl],-0.04
5,CCCCCCCCN=c1ccn(CCCCCCCCCCn2ccc(=NCCCCCCCC)cc2)cc1 [Octenidine Dihydrochloride],0.87
6,CC1(C)S[C@@H]2[C@H](NC(=O)Cc3ccccc3)C(=O)N2[C@H]1C(=O)O [Penicillin G Sodium],-0.29
7,CC(C)[C@H]1CC[C@H](C(=O)N[C@H](Cc2ccccc2)C(=O)O)CC1 [Nateglinide],0.32
8,Nc1ccc(S(=O)(=O)NC(=O)c2ccccc2)cc1 [Sulfabenzamide],-0.72
9,COc1ccc(C(=O)NCc2ccc(OCCN(C)C)cc2)cc1OC [Itopride hydrochloride],0.86
10,COc1ccc(-c2nc3cc(C4=NNC(=O)CC4C)ccc3[nH]2)cc1 (centres undefined) [Pimobendan],1.71
11,COc1cc([C@@H]2c3cc4c(cc3[C@@H](O[C@@H]3O[C@@H]5CO[C@@H](c6cccs6)O[C@H]5[C@H](O)[C@H]3O)[C@H]3COC(=O)[C@H]23)OCO4)cc(OC)c1O [Teniposide],1.46
12,COc1ccc2c(c1)c(CC(=O)O)c(C)n2C(=O)c1ccc(Cl)cc1 [Indomethacin],0.16
13,N[C@@H](CCC(=O)O)C(=O)O [(S)-Glutamic acid],0.15
14,NC(=O)c1cnccn1 [Pyrazinamide],-0.13
15,Cc1nnc(NS(=O)(=O)c2ccc(N)cc2)s1 [Sulfamethizole],-0.01
16,CN[C@@H]1[C@H](O[C@H]2[C@H](O[C@H]3[C@H](O)[C@@H](O)[C@H](N=C(N)N)[C@@H](O)[C@@H]3N=C(N)N)O[C@@H](C)[C@]2(O)C=O)O[C@@H](CO)[C@H](O)[C@H]1O [Streptomycin sulfate],-0.12

row,Structure (SMILES),z-score of subpopulation abundance
1,O=c1[nH]cnc2c1ncn2[C@@H]1O[C@H](CO)[C@@H](O)[C@H]1O [Isoprinosine],0
2,C=C1c2cccc(O)c2C(O)=C2C(=O)[C@]3(O)C(O)=C(C(N)=O)C(=O)[C@@H](N(C)C)[C@@H]3[C@@H](O)[C@H]12 [Methacycline HCl],0.5
3,COC(=O)C1=C(C)NC(C)=C(C(=O)OC)C1c1ccccc1[N+](=O)[O-] [Nifedipine],0.48
4,NC(CO)(CO)CO [Trometamol],-0.62
5,C[C@]1(COc2ccc(N3CCC(Oc4ccc(OC(F)(F)F)cc4)CC3)cc2)Cn2cc([N+](=O)[O-])nc2O1 [Delamanid],0.45
6,Nc1nc(=O)[nH]cc1F [Flucytosine],-4.29
7,C[C@]12CC[C@@H]3c4ccc(OS(=O)(=O)O)cc4CC[C@H]3[C@@H]1CCC2=O [Estropipate],-0.33
8,COc1ccnc(C[S+]([O-])c2nc3cc(-n4cccc4)ccc3[nH]2)c1C (centres undefined) [Ilaprazole sodium],1.43
9,CN1C[C@@H]2C[C@H]1CN2c1cc2c(cc1F)c(=O)c(C(=O)O)cn2C1CC1 [Danofloxacin Mesylate],-0.68
10,c1ccc(-c2ccc(C(c3ccccc3)n3ccnc3)cc2)cc1 (centres undefined) [Bifonazole],0.64
11,CN(C)[C@@H]1C(=O)C(C(N)=O)=C(O)[C@@]2(O)C(=O)C3=C(O)c4c(O)ccc(Cl)c4[C@@H](O)[C@H]3C[C@@H]12 [Demeclocycline HCl],-0.4
12,C#C[C@]1(O)CC[C@H]2[C@@H]3CCC4=Cc5oncc5C[C@]4(C)[C@H]3CC[C@@]21C [Danazol],0.04
13,Nc1c(Br)cc(Br)cc1CN[C@H]1CC[C@H](O)CC1 [Ambroxol HCl],-0.43
14,O=C1c2c(O)ccc(O)c2C(=O)c2c(NCCNCCO)ccc(NCCNCCO)c21 [Mitoxantrone 2HCl],-5.45
15,C[C@@H](O)[C@H]1C(=O)N2C(C(=O)[O-])=C(SC3Cn4cnc[n+]4C3)[C@H](C)[C@H]12 (some centres undefined) [Biapenem],-0.22

# System: Saccharomyces cerevisiae BY4741 SeMeCo community
# Assay: z-score of subpopulation abundance vs DMSO median, subpopulation auxotrophic for HM; higher = larger share of this subpopulation than in DMSO controls
# Settings: 10 µM; 24 h; SM minimal medium; subpopulation (auxotrophy): HM
# Method in brief: as §1
row,Structure (SMILES),z-score of subpopulation abundance
1,O=C(NCCN1CCOCC1)c1ccc(Cl)cc1,-0.79
2,CN1CCN(CCCN2c3ccccc3Sc3ccc(C(F)(F)F)cc32)CC1 [Trifluoperazine 2HCl],0.33
3,CC1(C)S[C@@H]2[C@H](NC(=O)Cc3ccccc3)C(=O)N2[C@H]1C(=O)O [Penicillin G Sodium],-1.14
4,CC(C)[C@H]1CC[C@H](C(=O)N[C@H](Cc2ccccc2)C(=O)O)CC1 [Nateglinide],0.65
5,COc1ccc(C(=O)NCc2ccc(OCCN(C)C)cc2)cc1OC [Itopride hydrochloride],0.17
6,COc1ccc(-c2nc3cc(C4=NNC(=O)CC4C)ccc3[nH]2)cc1 (centres undefined) [Pimobendan],0.78
7,CC(C)N1CCN(c2ccc(OCC3COC(Cn4cncn4)(c4ccc(Cl)cc4Cl)O3)cc2)CC1 (centres undefined) [Terconazole],-1.2
8,COc1cc([C@@H]2c3cc4c(cc3[C@@H](O[C@@H]3O[C@@H]5CO[C@@H](c6cccs6)O[C@H]5[C@H](O)[C@H]3O)[C@H]3COC(=O)[C@H]23)OCO4)cc(OC)c1O [Teniposide],0.99
9,COc1ccc2c(c1)c(CC(=O)O)c(C)n2C(=O)c1ccc(Cl)cc1 [Indomethacin],-1.04
10,N[C@@H](CCC(=O)O)C(=O)O [(S)-Glutamic acid],-0.08
11,CC1(C)S[C@@H]2[C@H](NC(=O)Cc3ccccc3)C(=O)N2[C@H]1C(=O)O [Benzylpenicillin potassium],-0.39
12,NC(=O)c1cnccn1 [Pyrazinamide],-0.55
13,Cc1nnc(NS(=O)(=O)c2ccc(N)cc2)s1 [Sulfamethizole],-1.19
14,CCC[C@@H]1C[C@@H](C(=O)N[C@@H]([C@H]2O[C@H](SC)[C@H](OP(=O)(O)O)[C@@H](O)[C@H]2O)[C@H](C)Cl)N(C)C1 [Clindamycin Phosphate],0.11
15,CN[C@@H]1[C@H](O[C@H]2[C@H](O[C@H]3[C@H](O)[C@@H](O)[C@H](N=C(N)N)[C@@H](O)[C@@H]3N=C(N)N)O[C@@H](C)[C@]2(O)C=O)O[C@@H](CO)[C@H](O)[C@H]1O [Streptomycin sulfate],0.19
16,O=c1[nH]cnc2c1ncn2[C@@H]1O[C@H](CO)[C@@H](O)[C@H]1O [Isoprinosine],-0.53
17,C=C1c2cccc(O)c2C(O)=C2C(=O)[C@]3(O)C(O)=C(C(N)=O)C(=O)[C@@H](N(C)C)[C@@H]3[C@@H](O)[C@H]12 [Methacycline HCl],0.54

row,Structure (SMILES),z-score of subpopulation abundance
1,COC(=O)C1=C(C)NC(C)=C(C(=O)OC)C1c1ccccc1[N+](=O)[O-] [Nifedipine],-0.14
2,Nc1ccc(S(=O)(=O)c2ccc(N)cc2)cc1 [Dapson],0.93
3,NC(CO)(CO)CO [Trometamol],-0.48
4,C[C@]1(COc2ccc(N3CCC(Oc4ccc(OC(F)(F)F)cc4)CC3)cc2)Cn2cc([N+](=O)[O-])nc2O1 [Delamanid],0
5,Nc1nc(=O)[nH]cc1F [Flucytosine],17.8
6,C[C@]12CC[C@@H]3c4ccc(OS(=O)(=O)O)cc4CC[C@H]3[C@@H]1CCC2=O [Estropipate],-0.81
7,COc1ccnc(C[S+]([O-])c2nc3cc(-n4cccc4)ccc3[nH]2)c1C (centres undefined) [Ilaprazole sodium],1.14
8,CN1C[C@@H]2C[C@H]1CN2c1cc2c(cc1F)c(=O)c(C(=O)O)cn2C1CC1 [Danofloxacin Mesylate],-0.46
9,CO/N=C(\C(=O)N[C@@H]1C(=O)N2C(C(=O)O)=CCS[C@H]12)c1csc(N)n1 [Ceftizoxime],-0.82
10,CN(C)[C@@H]1C(=O)C(C(N)=O)=C(O)[C@@]2(O)C(=O)C3=C(O)c4c(O)ccc(Cl)c4[C@@H](O)[C@H]3C[C@@H]12 [Demeclocycline HCl],-1
11,C#C[C@]1(O)CC[C@H]2[C@@H]3CCC4=Cc5oncc5C[C@]4(C)[C@H]3CC[C@@]21C [Danazol],-0.49
12,Nc1c(Br)cc(Br)cc1CN[C@H]1CC[C@H](O)CC1 [Ambroxol HCl],-1.17
13,CCOC(=O)c1ccc(N)cc1 [Benzocaine],0.67
14,O=C1c2c(O)ccc(O)c2C(=O)c2c(NCCNCCO)ccc(NCCNCCO)c21 [Mitoxantrone 2HCl],-7.73
15,c1ccc2[nH]c(-c3cscn3)nc2c1 [Thiabendazole],-0.37
16,C[C@@H](O)[C@H]1C(=O)N2C(C(=O)[O-])=C(SC3Cn4cnc[n+]4C3)[C@H](C)[C@H]12 (some centres undefined) [Biapenem],0.51
